High-throughput results as filed in PubChem.
In the library only some 21% were active in any assay of this set; here they are far more common.
RORgamma inh = qHTS for inhibitors of ROR gamma transcriptional activity. Nuclear receptor ROR-gamma (Mus musculus), P51450. Drosophila S2 Gal4-RORgamma UAS-luciferase reporter, 20 h. Potency, µM (series often up to 53.6 µM), for the others: top-dose activity change, negative = inhibition, hits mostly inhibitors. 310,000 compounds, 5.4% hits. AID 2551, 2010; also: potency is read from the fitted curve at half-maximal effect; nearly all actives have a fitted effect of over 60% in size
Target sequence (P51450 whole entry, looked up, the tested form may be a part): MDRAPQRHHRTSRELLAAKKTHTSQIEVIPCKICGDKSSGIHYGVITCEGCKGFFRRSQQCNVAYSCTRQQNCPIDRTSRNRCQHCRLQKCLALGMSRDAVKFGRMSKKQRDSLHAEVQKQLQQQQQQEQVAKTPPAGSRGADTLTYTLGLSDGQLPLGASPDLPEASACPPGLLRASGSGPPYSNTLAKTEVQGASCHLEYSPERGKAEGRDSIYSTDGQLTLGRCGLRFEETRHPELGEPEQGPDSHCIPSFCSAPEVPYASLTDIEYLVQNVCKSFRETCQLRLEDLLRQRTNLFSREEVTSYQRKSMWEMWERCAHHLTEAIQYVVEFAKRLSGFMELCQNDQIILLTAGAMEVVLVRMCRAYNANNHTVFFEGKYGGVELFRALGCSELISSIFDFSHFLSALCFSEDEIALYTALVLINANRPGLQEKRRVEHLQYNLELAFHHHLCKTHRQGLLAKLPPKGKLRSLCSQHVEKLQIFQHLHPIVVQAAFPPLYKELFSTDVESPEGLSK
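Stable Schneider cell line, Gal4 DNA-binding domain fused to ROR gamma, UAS-luciferase. Cmpd 1 hr RT → CuSO4 700 uM final → 20 hr RT → luciferase reagent 10 min → luminescence.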
VP16 counter = VP16 counterscreen qHTS for inhibitors of ROR gamma transcriptional activity; Drosophila S2 Gal4-VP16 UAS-luciferase, luminescence, 20 h; Potency, µM (titrated, usually from 53.6 µM), for the others: at the highest dose activity, negative = inhibition, most hits filed as inhibitors; 310,000 compounds, 3.5% hits; AID 2546, 2010;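 also: Gal4-VP16 expression switched on by copper sulfate through the metallothionein promoter; potency is read from the fitted curve at half-maximal effect; nearly all actives have a fitted effect of over 50% in size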
TDP1 cell noCPT = qHTS for Inhibitors of human tyrosyl-DNA phosphodiesterase 1 (TDP1): qHTS in cells in absence of CPT; DT40 Tdp1-/- hTDP1 cells, no CPT, ATP luminescence, 48 h; Potency, µM (doses to about 46.2 µM), for the others: at the top dose activity change, negative = growth inhibition, hits mostly inhibitors; 420,000 compounds, 15% hits; AID 686978, 2013; also: potency is read from the fitted curve at half-maximal effect; nearly all actives have a fitted effect of over 55% in size
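DT40 Tdp1-/-;hTDP1 cells, no CPT (DMSO vehicle only), 400 cells/well; compounds pin-transferred; ≥48 hr, 37 °C; CellTiter-Glo 30 min RT dark, luminescence read.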
DT40 TDP1 CPT = qHTS for Inhibitors of human tyrosyl-DNA phosphodiesterase 1 (TDP1): qHTS in cells in presence of CPT | chicken DT40 Tdp1-/-;hTDP1 cells + 20 nM CPT, ATP luminescence, 48 h | Potency, µM (doses to about 46.2 µM), for inactives: at the highest dose activity change, negative = growth inhibition, actives largely listed as inhibitors | 420,000 compounds, 12% hits | AID 686979, 2013; also: potency is read from the fitted curve at half-maximal effect; nearly all actives have a fitted effect of over 55% in size
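Cell growth measured by CellTiter-Glo luminescence after a minimum 48 h, 37 C compound exposure with 20 nM CPT in Tdp1-knockout DT40 cells stably expressing hTDP1, seeded 400/well; qHTS titration format.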
IL1B secr inh = qHTS for Inhibitors of Inflammasome Signaling: IL-1-beta AlphaLISA Primary Screen; THP-1 LPS/ATP IL-1B secretion, AlphaLISA, 16 h; hits give low values; activity change, % at 57.5 µM; 360,000 compounds, 4.7% hits; AID 743279, 2014; in the data active = activity change below about -50%; inconclusive = mostly about -30% to -49%
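Secreted IL-1B measured by AlphaLISA bead assay after 16 h compound exposure of THP-1 cells; compounds (final up to 57.5 uM) added 1 h before LPS (250 ng/mL) and ATP (1.25 mM) stimulation; lower signal means less secretion.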
ELG1 DNA repair = qHTS screen for small molecules that inhibit ELG1-dependent DNA repair in human embryonic kidney (HEK293T) cells expressing luciferase-tagged ELG1 | HEK293T ELG1-luciferase reporter, luminescence, 16 h; DNA damage induced by 5-fluorouridine | Potency, µM (series often up to 46.1 µM), for inactives: at the highest dose activity change, negative = inhibition, hits mostly inhibitors | 330,000 compounds, 2.3% hits | AID 504467, 2011; also: potency is read from the fitted curve at half-maximal effect; nearly all actives have a fitted effect of over 55% in size
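In this reporter screen, reduction of luminescence relative to DMSO vehicle indicated activity. Compounds and 5-fluorouridine were added together to 2,000 cells per well, incubated for 16 hr at 37 °C, then developed with ONE-Glo.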
Starred values were filed as active, the others as inactive; ? = inconclusive; . = no result shown; [ ] = dose if it differs, or a comment. Unless noted, calls follow the shape of the dose curve; as a rule, active = well fitted curve in the direction sought with a large enough effect; inconclusive = small, poorly fitted or top-dose-only effect, or another doubt; inactive = no such curve, though single readings can be large; an effect the other way counts as inactive or inconclusive. % is scaled to controls: 0 for no effect and ±100 for the full control effect.

SMILES	RORgamma inh	VP16 counter	TDP1 cell noCPT	DT40 TDP1 CPT	IL1B secr inh	ELG1 DNA repair
CCOc1ccccc1NC(=O)CCc1c(C)nc2c(c(C)nn2-c2ccccc2)c1C	.	.	16.4µM*	16.4µM*	.	.
COC(=O)c1ccc2c(=O)n(Cc3ccco3)c(SCC(=O)Nc3cc(C)on3)nc2c1	3.1%	-3.9%	-2.9%	-26.4%	3.7	9.4%
CCCCN(C)C(=O)C1CCCN(c2ncnc3onc(C)c23)C1 (centres undefined)	.	.	1.84µM*	5.17µM*	.	.
CC1(C)CC2CC(C)(CN2C(=O)c2cc(-c3ccccc3O)on2)C1 (centres undefined)	26.2%	-0.1%	13µM*	?	21.3	?
O=C(Nc1cc(Cl)cc(Cl)c1)Nc1cnccn1	6.7%	-6.4%	16.4µM*	?	0.0	-11.6%
COC(=O)C1=C(C)N(Cc2ccccc2)C(=NCCc2c[nH]c3ccccc23)N[C@H]1c1cccc(F)c1	.	.	2.59µM*	5.17µM*	-50.4*	28.9%
CC(=O)c1cccc(NC(=O)CCc2nc3sc4c(c3c(=O)[nH]2)CCCC4)c1	.	.	13µM*	?	28.5	?
N#Cc1ccc(C(=O)N2CCCCC2c2cc(C(=O)Nc3ccc4c(c3)OCO4)no2)cc1 (centres undefined)	.	.	23.1µM*	?	-16.5	.
C(=N\N(c1ccccc1)c1ccccc1)/c1ccccn1	25.5%	6.1%	29.1µM*	-13.3%	-4.5	3.4%
O=C(Nc1cccc(C(F)(F)F)c1)c1cc(S(=O)(=O)N2CCCCC2)ccc1N1CCOCC1	5.5%	-2.0%	18.4µM*	23.1µM*	?	?
COCCNc1nc(NCc2ccccc2OC)c2sccc2n1	.	.	16.4µM*	23.1µM*	-25.2	.
Cc1cc(C)cc(N=c2c([N+](=O)[O-])nn(-c3cccc(Cl)c3)n2O)c1	-24.0%	1.6%	?	11.2µM*	-1.2	-23.0%
CCN(C[C@H]1N[C@@](Cc2ccccc2)(C(=O)OC)[C@H]2C(=O)N(Cc3ccccc3)C(=O)[C@@H]12)C(=O)NC(C)C	.	.	?	?	24.3	?
O=C(Nc1ncccn1)c1cc([N+](=O)[O-])cc([N+](=O)[O-])c1	-18.1%	-6.5%	-17.5%	-2.6%	-0.2	1.5%
COc1cccc2c(C)nc(Nc3nc(CSc4nnc(C)s4)cc(=O)[nH]3)nc12	20.8%	?	18.4µM*	23.1µM*	-6.5	?
COc1cc2ccccc2cc1C(=O)N/N=C/c1ccc2c(c1)OCO2	24.7%	-6.7%	2.59µM*	4.61µM*	51.4	-0.3%
COc1cc(C(O)c2nc(-c3ccc(C)c(C)c3)cs2)ccc1F (centres undefined)	.	.	?	?	-3.8	.
C#CCCCO/N=C1/C[C@@H](O)[C@@H](O)[C@@H]2[C@@H]3C(=O)N(CC)C(=O)[C@H]3CC[C@H]12	4.9%[10 µM]	-6.8%[10 µM]	.	.	.	.
COc1cc2c(cc1O)CCN[C@]21CS[C@@H]2c3c(OC(C)=O)c(C)c4c(c3[C@H](COC1=O)N1[C@@H]2[C@H]2c3c(cc(C)c(OC)c3O)C[C@@H]([C@@H]1O)N2C)OCO4	.	.	0.0043µM*	0.0043µM*	.	.
CCOC(=O)C1=C(C)c2ccccc2N(C(=O)OC)C1(C)C(=O)OCC (centres undefined)	?	-9.4%	10.3µM*	10.3µM*	-5.7	-18.9%
O=C(CCC(=O)Nc1cccc(Cl)c1)N/N=C/c1cc([N+](=O)[O-])ccc1O	11.2µM*	?	?	?	154.5	?
Cc1cccc(C)c1N1C(=O)c2ccccc2NC(=O)C1C(=O)Nc1ccc2c(c1)OCCO2 (centres undefined)	.	.	-20.2%	-7.4%	27.8	.
COC(=O)CN1C(=O)S/C(=C/c2ccc(N3CCCCC3)o2)C1=O	?	5.01µM*	?	?	-18.8	?
O=C(Nc1cccc(Cl)c1)Nc1nnc(CC2=CCCCC2)s1	?	?	18.4µM*	4.61µM*	42.9	?
S=c1nc(SCc2ccccc2)[nH]c2ccccc12	1.41µM*	10µM*	?	-14.7%	33.4	4.8%
SMILES	RORgamma inh	VP16 counter	TDP1 cell noCPT	DT40 TDP1 CPT	IL1B secr inh	ELG1 DNA repair
CCCCc1ccc(NC(=O)Nc2cc(C)nn2C)cc1	-6.6%	-9.4%	-19.9%	2.1%	34.8	4.11µM*
O=C(NNc1cc(Cl)ccc1Cl)C1CCC1	-19.8%	0.7%	?	?	-1.0	-1.7%
Cc1ccc(Nc2nc(CSc3nnc(-c4cccnc4)n3-c3ccccc3F)cs2)cc1	3.98µM*	-9.5%	-28.6%	-8.8%	10.7	?
COc1ccc2[nH]cc(S(=O)(=O)c3ccc(C(C)C)cc3)c(=O)c2c1	-1.7%	-16.3%	-1.2%	-2.0%	1.6	-2.2%
CCOc1ccc2nc(SCC(=O)NCc3ccccc3OC)[nH]c2c1	33.5%	0.8%	?	-15.7%	-6.9	3.7%
Cc1ccc(CN2CCNC(=O)C2CC(=O)NCC(F)(F)F)o1 (centres undefined)	11.0%	-4.0%	-15.1%	-16.7%	-10.0	-3.3%
NC(=O)c1nsc(C(=O)N(Cc2cccnc2)C(C(=O)NCc2ccc(F)cc2)c2ccc(F)cc2)c1N (centres undefined)	?	0.3%	-25.2%	-28.3%	-55.4*	-17.2%
CN(C)C(=O)c1cc2c(c(-c3cccc(-c4ccccc4F)c3)n1)[C@@H](CCO)N(S(C)(=O)=O)C2	.	.	-12.1%	-10.2%	10.7	.
C/C(=N\NC(=O)c1c(C)nc2ccccn12)c1ccc(N2CCOCC2)cc1	-2.2%	-7.9%	-0.1%	21.3%	1.7	0.9%
COc1cc(C2(c3ccc(O)c(OC)c3)C(=O)Nc3c(C)cc(Br)cc32)ccc1O	.	.	0.1%	1.7%	-102.2*	.
COC(=O)c1cc(=O)c2c(ccc3oc(=O)ccc32)[nH]1	.	.	-5.1%	-25.1%	7.0	.
Cc1ccc2c(COC(=O)c3ccc(C)c(C)c3)cc(=O)oc2c1	-22.0%	-0.8%	-27.7%	-13.0%	19.5	?
